Source: PubChem BioAssay (several laboratories)
In the library only some 3% were active in any assay of this set; here they are far more common.
HIF-2a block: blocks HIF-2a reporter activity | 786-0 RCC cells HIF-2a reporter, luciferase luminescence, overnight | inhibition, % at 18.8 µM | hit rate 0.72% among 360,000;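 active = inhibition of the luminescence signal of 40% or more relative to plate controls, in a single-dose primary screen at 18.75 µM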
MITF TRPM1 inh: MITF TRPM1 promoter inhibition in SK-MEL-5 cells. SK-MEL-5 TRPM1 promoter luciferase, 24 h. inhibition, % at 12.5 µM. hit rate 0.83% among 330,000. AID 488899;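 active = mean inhibition across replicates of 60% or more, whatever share of single replicates reaches that level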
KKLEB tox: counter-screen for CF NF-kB inhibitors: cytotoxicity; KKLEB CF airway cells viability, ATPlite luminescence, overnight; active compounds read low; cells stimulated with P. aeruginosa culture filtrate; activity change (cytotoxicity), % at 5 µM; hit rate 0.36% among 360,000; AID 602141;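 active = corrected activity change at or below -50% at 5 µM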
Peg3 prom inh-1: reduces Peg3 promoter-driven luciferase expression in HeLa; inhibition, % at 20 µM; AID 588405; hit rate 1.7% among 360,000; HeLa PEG-Prom luciferase reporter, luminescence, overnight;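 active = inhibition of at least 50% at 20 µM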
EBV LMP1 NFkB: Epstein-Barr LMP1 NF-kappaB reporter inhibition | LMP1-induced NF-kappaB luciferase reporter cells, luminescence | inhibition, % at 12.5 µM | hit rate 0.69% among 350,000 | AID 504558; in the data active = inhibition above about 41%
CF NFkB inh: inhibitors of cystic fibrosis induced NF-kB. KKLEB NF-kB-GFP reporter, PAF-induced, GFP fluorescence overnight. inhibition, % at 5 µM. hit rate 0.86% among 360,000;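 active = at least 50% inhibition at 5 µM, scaled per plate between neutral and stimulator controls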;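 also: PAF is a Pseudomonas aeruginosa culture filtrate used as stimulus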
Peg3 prom inh-2: Peg3 promoter inhibition confirmation; shares compounds with Peg3 prom inh-1; HeLa PEG-Prom luciferase reporter, luminescence, overnight; inhibition, % at 20 µM; hit rate 84% among 1,300; AID 602417;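 active = at 20 µM dose, 40% or more inhibition averaged across four replicates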
CF NFkB conf: confirmation of cystic fibrosis induced NF-kB inhibitors | KKLEB CF airway cells, PAF-induced NF-kB-GFP fluorescence, overnight | inhibition, % at 5 µM | hit rate 64% among 1,300 | shares compounds with CF NFkB inh; in the data active = inhibition above about 40%;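 also: stimulus PAF is a Pseudomonas aeruginosa filtrate and not platelet activating factor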
Mdm2-MdmX confirm: Mdm2/MdmX (human) interaction inhibition, confirmed. shares compounds with HIF-2a block. SaOS-2 split-luciferase Mdm2/MdmX complementation, luminescence. inhibition, % at 8 µM. hit rate 99% among 740. AID 504601;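 active = mean inhibition of the luminescence signal across two replicates at or above 26 percent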
Target sequence (O15151 whole entry, looked up): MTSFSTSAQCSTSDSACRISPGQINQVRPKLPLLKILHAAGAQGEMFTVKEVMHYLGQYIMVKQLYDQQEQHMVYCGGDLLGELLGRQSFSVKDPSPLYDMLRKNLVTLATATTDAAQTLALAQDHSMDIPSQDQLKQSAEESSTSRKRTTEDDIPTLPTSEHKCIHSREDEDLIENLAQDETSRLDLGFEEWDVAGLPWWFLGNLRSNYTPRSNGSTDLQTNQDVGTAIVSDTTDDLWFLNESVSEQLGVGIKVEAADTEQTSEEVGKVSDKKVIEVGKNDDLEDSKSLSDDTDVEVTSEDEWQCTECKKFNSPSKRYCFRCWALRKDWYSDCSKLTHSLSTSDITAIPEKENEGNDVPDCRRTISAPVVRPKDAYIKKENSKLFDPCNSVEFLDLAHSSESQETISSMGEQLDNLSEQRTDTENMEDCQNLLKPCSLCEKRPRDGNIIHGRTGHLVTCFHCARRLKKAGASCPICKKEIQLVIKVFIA
Target sequence (Q00987 whole entry, looked up): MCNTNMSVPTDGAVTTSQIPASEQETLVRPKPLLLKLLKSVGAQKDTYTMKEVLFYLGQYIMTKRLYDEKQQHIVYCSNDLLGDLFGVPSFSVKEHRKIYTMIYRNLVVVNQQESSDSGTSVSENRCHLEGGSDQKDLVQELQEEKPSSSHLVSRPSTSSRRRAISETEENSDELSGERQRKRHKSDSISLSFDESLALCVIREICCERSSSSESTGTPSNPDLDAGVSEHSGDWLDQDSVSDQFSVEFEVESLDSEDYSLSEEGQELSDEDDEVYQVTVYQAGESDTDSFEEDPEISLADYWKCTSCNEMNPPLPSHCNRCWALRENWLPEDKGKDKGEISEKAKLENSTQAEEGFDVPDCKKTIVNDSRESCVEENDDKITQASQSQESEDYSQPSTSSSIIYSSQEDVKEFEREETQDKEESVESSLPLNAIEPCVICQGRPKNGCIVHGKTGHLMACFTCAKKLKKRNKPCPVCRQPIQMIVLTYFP
HIF-2a conf: HIF-2a inhibition, single concentration confirmation | AID 651580 | shares compounds with HIF-2a block | hit rate 56% among 1,800 | 786-0 RCC cells, HIF-2a luciferase reporter luminescence, overnight | inhibition, % at 18.8 µM;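 active = mean inhibition across four replicates of at least 40 percent at the single tested concentration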
HIF-1a counter: inhibits HIF-1a reporter, a counter-screen for HIF-2a inhibitors; shares compounds with HIF-2a block; MiaPaCa-2 HIF-1a luciferase reporter, desferoxamine, overnight; inhibition, % at 18.8 µM; hit rate 72% among 1,800; AID 651589;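 active = mean inhibition of the reporter signal across four replicates at the single tested dose of 50% or more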
Each line names hits and unclear results; the compound was inactive in the other large screens (follow-up assays come after a bar, where shown).

CC(=O)CCC(=O)CNC(=O)CC[C@H]1O[C@@H](n2ccc(=O)[nH]c2=O)[C@H](O)[C@@H]1O	none (no result: MITF TRPM1 inh, EBV LMP1 NFkB)
CCOC(=O)c1c(C)oc2c(F)c(F)c(F)c(F)c2c1=O	HIF-2a block 64.3, MITF TRPM1 inh 99.8, Peg3 prom inh-1 104.7 | Peg3 prom inh-2 99.4 | HIF-2a conf 65.8 | HIF-1a counter 100.5
c1cc2c(cc1C1=NNC(=NC3CC3)SC1)OCCO2	HIF-2a block 86, MITF TRPM1 inh 95, Peg3 prom inh-1 93, EBV LMP1 NFkB 84 | Peg3 prom inh-2 91 | Mdm2-MdmX confirm 95 | HIF-2a conf 94 | HIF-1a counter 97
CC(=O)Nc1ccc(CCCCc2ccc(NC(C)=O)cc2)cc1	none
COCCCNC(=O)/C(C#N)=C/c1cccc(NC(=O)c2ccccc2Cl)c1	none
COCCNC(=O)C1(C)CCCN(C(=O)c2cc(F)cc(F)c2)C1 (configuration not stated)	none (no result: MITF TRPM1 inh, EBV LMP1 NFkB)
COc1ccc(C(=O)N2CCN(Cc3ccccc3)CC2)cc1[N+](=O)[O-]	none
CCc1ccc([C@@H]2C[C@H]3[C@@H](CN2S(=O)(=O)c2ccc(C)cc2)C(=O)C[C@@H](c2ccc(Cl)cc2)N3S(=O)(=O)c2ccc(C)cc2)cc1	none (no result: MITF TRPM1 inh, EBV LMP1 NFkB)
CC1=CC2C(C(O)CC3(C)C2CC(C)C32OCOC23COCO3)C2(C)C/C(=C\O)C(=O)C=C12 (configuration not stated)	HIF-2a block 95, MITF TRPM1 inh 80, KKLEB tox -95, Peg3 prom inh-1 101, CF NFkB inh 96 | Peg3 prom inh-2 97 | HIF-2a conf 53 | HIF-1a counter 108
N#CC(C#N)=C1C=CC=CN1/C(=C\c1ccco1)C(=O)c1ccc(Br)cc1	HIF-2a block 92, MITF TRPM1 inh 85, Peg3 prom inh-1 111, CF NFkB inh 79 | Peg3 prom inh-2 98 | CF NFkB conf inactive | HIF-2a conf 98 | HIF-1a counter 105
CCc1ccc(-c2cc3c(=O)n(CC(=O)NCCCN4CCC(Cc5ccccc5)CC4)nc(C)n3n2)cc1	MITF TRPM1 inh 96, Peg3 prom inh-1 100 | Peg3 prom inh-2 98 | Mdm2-MdmX confirm 103
S=C(NN=C(c1ccccc1)c1ccccn1)N(Cc1ccccn1)Cc1ccccn1	HIF-2a block 49, MITF TRPM1 inh 83, Peg3 prom inh-1 106, EBV LMP1 NFkB 63 | Peg3 prom inh-2 101 | HIF-2a conf 68 | HIF-1a counter 100
CCN(CC)Cc1cc(C(C)(C)C)cc(N2CCOCC2)c1O	none
CC(C)(C)c1ccc(C(=O)O/N=C(\N)c2ccccn2)cc1	HIF-2a block 82, MITF TRPM1 inh 78, Peg3 prom inh-1 111, EBV LMP1 NFkB 74 | Peg3 prom inh-2 99 | HIF-2a conf 85 | HIF-1a counter 84
CCOC(=O)c1c(SCCN2CCCCC2)n(-c2ccccc2)c(=S)n(-c2ccccc2)c1=O	HIF-2a block 87, MITF TRPM1 inh 99, Peg3 prom inh-1 108 | Peg3 prom inh-2 99 | HIF-2a conf 68 | HIF-1a counter 101
O=c1oc2cc(O)c(Cl)cc2c2ccccc12	none
CC(=O)N1CCN(C(C(=O)Nc2c(C)cccc2C)c2cccc(F)c2)CC1 (configuration not stated)	none (no result: MITF TRPM1 inh, KKLEB tox, Peg3 prom inh-1, EBV LMP1 NFkB, CF NFkB inh)
Cc1nc(SCC(=O)Nc2nc3ccccc3s2)c(C#N)c(C)c1C	HIF-2a block 89, MITF TRPM1 inh 96, Peg3 prom inh-1 93, EBV LMP1 NFkB 84 | Peg3 prom inh-2 90 | Mdm2-MdmX confirm 101 | HIF-2a conf 95 | HIF-1a counter 105
COc1ccc2sc(N(CCCN(C)C)C(=O)c3ccc(S(=O)(=O)N4CCc5ccccc5C4)cc3)nc2c1	HIF-2a block 82, MITF TRPM1 inh 85, KKLEB tox -98, Peg3 prom inh-1 101, CF NFkB inh 74 | Peg3 prom inh-2 98 | Mdm2-MdmX confirm 95 | HIF-2a conf inactive | HIF-1a counter 106
CC1(C(=O)NCc2ccccc2)CN(S(C)(=O)=O)CC(=O)N1CCc1c[nH]c2ccccc12 (configuration not stated)	none (no result: MITF TRPM1 inh, KKLEB tox, Peg3 prom inh-1, EBV LMP1 NFkB, CF NFkB inh)
CC1=C(C(=O)OCc2ccc3c(c2)OCO3)C(c2ccc(Cl)cc2)NC(=O)N1 (configuration not stated)	Peg3 prom inh-1 53.2, EBV LMP1 NFkB 81.1, CF NFkB inh 92.8 | Peg3 prom inh-2 inactive | Mdm2-MdmX confirm 95.5
O=C1NC(=O)C(Cc2ccccc2)(c2cccnc2)N1 (configuration not stated)	none
COc1ccc(C(=O)Nc2nc3ccccc3s2)c(OC)c1	HIF-2a block 92, MITF TRPM1 inh 84, KKLEB tox -88, Peg3 prom inh-1 107, EBV LMP1 NFkB 85 | Peg3 prom inh-2 99 | Mdm2-MdmX confirm 97
COc1ccc(-c2cc(-c3ccc(F)cc3)nc(N3CCN(C)CC3)n2)cc1	HIF-2a block 52, Peg3 prom inh-1 80 | Peg3 prom inh-2 58 | HIF-2a conf inactive | HIF-1a counter 70
CCCCCCCCCCCCCCC(O)C[N+](C)(CCO)CCO (configuration not stated)	HIF-2a block 72.8, Peg3 prom inh-1 70.3, CF NFkB inh 55.0 | Peg3 prom inh-2 73.1 | CF NFkB conf 55.9 | HIF-2a conf inactive | HIF-1a counter 83.9
COc1ccc(N(C(=O)CCl)C(C(=O)NC2CCCCC2)c2cccnc2)cc1 (configuration not stated)	MITF TRPM1 inh 87, Peg3 prom inh-1 100, EBV LMP1 NFkB 62 | Peg3 prom inh-2 99 | Mdm2-MdmX confirm 103
COc1ccc(-c2nsc3c(N4CCCCC4C)ncnc23)cc1 (configuration not stated)	HIF-2a block 83.7, MITF TRPM1 inh 86.0, Peg3 prom inh-1 97.1, EBV LMP1 NFkB 73.3 | Peg3 prom inh-2 84.9 | HIF-2a conf 92.2 | HIF-1a counter 102.5
COCCCN1C(=O)C(CC(=O)NCCN2CCOCC2)CC(C(=O)N(C(C)C)C(C)C)=C1C (configuration not stated)	none (no result: MITF TRPM1 inh, EBV LMP1 NFkB)
CC(C)(C)C(=O)Nc1cc2nn(-c3ccccc3)nc2cc1Cl	HIF-2a block 75, MITF TRPM1 inh 85, KKLEB tox -94, Peg3 prom inh-1 62, EBV LMP1 NFkB 75 | Peg3 prom inh-2 86 | HIF-2a conf 91 | HIF-1a counter 95
Cc1ccc(C(=O)O/N=C(\N)c2ccccn2)cc1	HIF-2a block 62, MITF TRPM1 inh 67, Peg3 prom inh-1 107, EBV LMP1 NFkB 79 | Peg3 prom inh-2 77 | Mdm2-MdmX confirm 49
CC1(C)CC(=O)C=C(c2ccc(-c3cnn(Cc4ccccc4)c3)cc2)C1=O	none (no result: MITF TRPM1 inh)
